Among the data in PubChem BioAssay AID449762 (Southern Research Specialized Biocontainment Screening …, 2010) are inhibition values, retold here.

Structures are written as SMILES. Out of some 330,000 compounds screened, about 1,900 (0.58%) were called active. Roughly 4% stayed inconclusive and do not appear here. Not all results are given here. Measured potencies and affinities stand elsewhere. Values without a mark were called inactive. Cut-off read from the data, not from the text of the source: inconclusive = inhibition above about 70% without an active follow-up result; inactive = below that.

A short description of this assay: M. tuberculosis growth inhibition, HTS (AID 449762).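 Note: bacterial growth assessed after seven days of incubation.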 The following applies: M. tuberculosis H37Rv growth inhibition, 7H9 media; at 25 µM; hits give high values.
With `CCc1cccc2c(C(=O)C(NCCOC)c3ccccc3)c[nH]c12` (configuration not stated), the inhibition is -0.65%.
In the case of `Cc1ccc(C(=O)Nc2cc([N+](=O)[O-])ccc2C)cc1`, the inhibition was 10.4%.
Turning to `CC(=O)Nc1cccc(-c2nc3ccccc3c(=O)o2)c1`, the inhibition was 8.2%.
Under `CC(C)C(=O)Nc1cccc(-c2nc3ccccc3o2)c1` stands -4.29%; under `CC(C)N(C(C)C)S(=O)(=O)c1ccc(NN)nc1`, 10%; under `CCn1c(N2CCN(Cc3ccc([N+](=O)[O-])cc3)CC2)nc2ccccc21`, 2.71%.
In the case of `CCCn1c(N2CCN(C(=O)Nc3ccc(Cl)cc3)CC2)nc2ccccc21` it was -1.4%.
Consider `CC1CC1C(=O)OCC(=O)NC(=O)c1ccc(C(C)(C)C)cc1` (configuration not stated), for which the inhibition was 4.17%.
Turning to `CC1C(C#N)=C(SCC(N)=O)NC2=C1C(=O)CC(C)(C)C2` (configuration not stated), the inhibition is 0.02%.
In the case of `CC(=O)NNC(=O)CCn1nnc(-c2ccc(Cl)cc2)n1`, the inhibition was 0.1%.
In the case of `COC(=O)c1nnn(CC(=O)NC(=O)Nc2cccc(C)c2C)c1C(=O)OC` it was -2.49%; in that of `CCc1ccc(C(N)=S)cc1`, 40.3%; in that of `CCc1cc(C(N)=S)ccn1`, 40.1%.
Under `CCOC(=O)c1[nH]c2ccc(F)cc2c1NC(=O)CCN1CCOCC1` stands 7.04%; under `CCOc1ccccc1-c1nc(SCC(=O)O)n[nH]1`, 2.12%; under `CCC(=O)c1c[nH]c(C(=O)NCc2cccc(C(F)(F)F)c2)c1`, 3.92%.
Take `C1=C(c2c[nH]c3ccccc23)CCN(Cc2ccccc2)C1`: the inhibition was 8.31%.
In the case of `CCN1CC=C(c2c[nH]c3ccccc23)CC1`, the inhibition was 4.32%.
With `Cc1ccc(S(=O)(=O)Nc2ccc(N=Nc3ccc(O)cc3)cc2)cc1`, the inhibition was 7.49%.
In the case of `Cc1cc(=O)oc2cc(NC(=O)C(C)Oc3cccc(Cl)c3)ccc12` (configuration not stated) it was 4%; in that of `CCOC(=O)c1c(C)[nH]c(C(=O)COC(=O)c2ccc(O)cc2)c1C`, -6.58%; in that of `OC(CN1CCCCC1)Cn1c2ccccc2c2ccccc21` (configuration not stated), 8.7%.
In the case of `O=c1c2ccccc2n(CC(O)CN2CCCCC2)c2ccccc12` (configuration not stated) it was -4.66%; in that of `CC(C)(C)OC(=O)N[C@@H](Cc1ccccc1)C(=O)N1CCC(C(=O)NCC(=O)O)CC1`, -2.02%.
In the case of `Cc1cccc(N2CCN(C(=O)CCCn3c(=O)[nH]c4ccsc4c3=O)CC2C)c1` (configuration not stated) it was 6.71%; in that of `CCc1ccc2c(c1)[C@]1(C(=O)N2)[C@@H]2C(=O)N(Cc3ccccc3)C(=O)[C@@H]2[C@@H]2CCCN21`, -2.59%.
`CCn1nc(C)cc1C(=O)N1CCCC(C(=O)c2ccc3ccccc3c2)C1` (configuration not stated): the inhibition was 0.73%.
Under `Cc1ccc(C(=O)N/N=c2\sc3ccccc3n2C)cc1` stands 10.5%.
Under `COc1cccc(C(=O)N/N=c2\sc3ccccc3n2C)c1` stands 29.6%; under `Cc1ccc(S(=O)(=O)N2CCOCC2)cc1C(=O)NC(=S)N1CC(C)OC(C)C1` (configuration not stated), -0.86%; under `Cc1ccc(/C=N/NC(=O)c2cccs2)s1`, 43%.
With `O=C(N/N=C\c1ccc(Cl)s1)c1cccs1`, the inhibition is 63.3%.
Under `CC1(C)CC(=O)C=C(c2cccc(Br)c2)C1` stands -4.12%; under `COc1cc(-c2nnc(SCC(=O)Nc3ccc(C(=O)O)cc3)o2)cc(OC)c1OC`, -0.72%; under `COc1cc(NC(=O)C2CCN(S(=O)(=O)c3ccc(N4CCCC4=O)cc3)CC2)cc(OC)c1`, 8.33%.
In the case of `C=CCNC(=O)N1CCC(c2nc3ccccc3s2)CC1`, the inhibition was -8.35%.
As to `S=C(NCCN1CCOCC1)N/N=C/c1ccccc1`, the inhibition is -4.03%.
Under `Oc1cccc(/C=N/NC(=S)NCCN2CCOCC2)c1O` stands -1.62%; under `CCCn1c(SCC(=O)Nc2ccc(S(=O)(=O)N(C)C)cc2)n[nH]c1=O`, -9.52%; under `CCn1c(SCC(=O)Nc2ccc3c(c2)OCO3)nnc1C(C)C`, -4.67%.
`COc1ccc(C2=NN(C(=O)COC(=O)c3ccc(NC(=O)CC#N)cc3)C(c3ccco3)C2)cc1` (configuration not stated): the inhibition was -7.88%.
As for `COc1ccc(C2CC(c3ccccc3)=NN2C(=O)COC(=O)c2ccc(S(C)(=O)=O)cc2)cc1` (configuration not stated), the inhibition was 1.53%.
In the case of `Cc1cccc(-n2c(-c3csc4ccccc34)n[nH]c2=S)c1` it was 2.9%; in that of `Cc1nonc1NC(=O)CSc1ccccn1`, 2.01%; in that of `CC(=O)Nc1nonc1NC(=O)CSc1ccccn1`, -2.12%.
Regarding `CN1C(=O)c2ccccc2N(C)C1c1cccc(O)c1` (configuration not stated), the inhibition is 0.25%.
Under `O=C(CN1C(=O)c2cccc3cccc1c23)NCc1ccccn1` stands -1.94%; under `COc1ccc(S(=O)(=O)Nc2cccc(S(=O)(=O)N3CCCC3)c2)cc1OC`, -4.75%.
In the case of `CCOC(=O)CCCNC(=O)COC(=O)c1cc(C)cc(C)c1` it was -0.59%; in that of `CCOC(=O)CCCNC(=O)COC(=O)c1ccc(O)cc1`, -6.12%; in that of `COc1cc(NS(=O)(=O)c2c(C)[nH]c(C)c2C(=O)N2CCCCC2)cc(OC)c1OC`, 7.96%.
Take `COc1ccccc1C(=O)N/C(N)=N/c1nc2ccccc2o1`: the inhibition was 0.95%.
In the case of `O=C(NC(=Nc1nc2ccccc2o1)NC(=O)c1ccccc1)c1ccccc1` it was 3.54%; in that of `CCC(=O)N(Cc1ccco1)Cc1cc2cc3c(cc2[nH]c1=O)OCO3`, 3.54%.
Under `S=C(NCCc1ccccc1)N1CCN(C23CC4CC(CC(C4)C2)C3)CC1` stands 7.41%; under `CCN1CCN(C2CCCCC2NS(=O)(=O)c2ccccc2)CC1` (configuration not stated), -5.99%; under `COc1ccc2oc(C(=O)Nc3nc4ccccc4[nH]3)c(C)c2c1`, 25.6%.
In the case of `Cc1c(C(=O)Nc2nc3ccccc3[nH]2)oc2ccc(Br)cc12` it was 64.1%; in that of `Cc1ccc(C(=O)Cn2c(-c3ccccc3)noc2=O)cc1`, 2.22%; in that of `CCC(C)(C)NC(=O)Cn1c(-c2ccc(C)cc2)noc1=O`, -4.07%.
On to `Cn1ccc(-c2ccccc2)c(C#N)c1=O`, for which the inhibition is -0.87%.
As to `Cc1ccc2nc(SCC(=O)NCC3CCCO3)c(C#N)cc2c1` (configuration not stated), the inhibition was 9.97%.
